A short description of assay [1]: cAMP Responsive Elements (CRE) small molecule antagonists, cell-based qHTS assay: qHTS cell viability counter screen (AID 2060913). Further: nearly all actives have a fitted effect of over 40% in size. In a few lines: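 CRE-bla HEK293T cells (2,000/well, 18 h) given compound plus NKH477 0.25 uM final for 3 h at 37C; viability counter-screen by CellTiter-Glo luminescence in same wells after 30 min.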
Assay [2] can be described thus: cAMP Responsive Elements (CRE) small molecule agonists, cell-based qHTS assay: qHTS cell viability counter screen (AID 2060914). Further: nearly all actives have a fitted effect of over 50% in size. In a few lines: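 CRE-bla HEK293T cells in 10% dialyzed FBS medium were exposed to compounds for 3 h at 37C after 18 h plating. CellTiter-Glo was then added in the same wells, and luminescence was read after 30 min at room temperature.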
On the technique in general: qHTS replaces the single test concentration by a dilution series.

Molecules are shown by their SMILES. Results filed as inconclusive are left out. Unmarked numbers belong to inactive results. Active and inactive are the calls of the source. The call rests on the fitted dose curve; in most records, active means well fitted cell-killing curve with a large enough effect in the repeat runs; inconclusive means weak or mixed curves, or effect the other way; inactive means flat fitted curve, though single readings scatter.

This note sets out measurements from PubChem BioAssay (Tox21).
On the % scale 0 is the no-effect control and ±100 the full control effect.

For the compound `Cc1c(Cl)cccc1[N+](=O)[O-]`, the Potency result in assay [1] and in assay [2] was “inactive” each time.

For `Cc1ncc([N+](=O)[O-])n1CC(O)CCl` (stereo unspecified), the Potency entry in assay [1] and in assay [2] was “inactive” each time.

Turning to `CC(C)CC(C)O` (stereo unspecified), the Potency entry in assay [1] and in assay [2] was “inactive” each time.

For the compound `C[C@H](CCC(=O)O)[C@H]1CC[C@H]2[C@@H]3CC[C@@H]4C[C@H](O)CC[C@]4(C)[C@H]3CC[C@]12C`, the Potency entry in assay [1] and in assay [2] was “inactive” each time.

On to `NS(=O)(=O)c1ccccc1Cl`, for which the Potency entry in assay [1] and in assay [2] was “inactive” throughout.

Regarding `CCC(C)C1N=C(C)C(C)S1` (stereo unspecified), the Potency result in assay [1] and in assay [2] was “inactive” throughout.

Take `CCCCCOC(=O)COc1cc(N2C(=O)C3=C(CCCC3)C2=O)c(F)cc1Cl`: the Potency entry in assay [1] and in assay [2] was “inactive” each time.

`CCC(=O)O[C@@H]1C[C@H]2CC[C@]1(C)C2(C)C`: the Potency result in assay [1] and in assay [2] was “inactive” throughout.

For `COC(=O)c1ccc2cc(C(=O)OC)ccc2c1`, the viability change, negative = cytotoxic in assay [1] is 9.85% [at 18.9 µM]. In addition, the activity change, negative = cytotoxicity in assay [2] was -17.3% [at 18.9 µM].

`COC(=O)c1cccc(C(=O)OC)c1`: the Potency entry in assay [1] and in assay [2] was “inactive” throughout.

For `CC(CN(C)C)CN1c2ccccc2CCc2ccccc21` (stereo unspecified), the Potency result in assay [1] and in assay [2] was “inactive” throughout.

`O=C(C(Cl)Cl)N1CCOC12CCCCC2`: the Potency result in assay [1] and in assay [2] was “inactive” in each case.

For the compound `Cc1ccccc1N=C(N)N=C(N)N`, the Potency entry in assay [1] and in assay [2] was “inactive” each time.

`COC(=O)Nc1nc2ccc(C(=O)c3cccs3)cc2[nH]1`: the Potency result in assay [1] and in assay [2] was “inactive” throughout.

As to `O=C(O)CCc1ccccc1`, the Potency result in assay [1] and in assay [2] was “inactive” each time.

As for `CCOC(=O)N1CCC(n2c(=O)[nH]c3cc(Cl)ccc32)CC1`, the Potency entry in assay [1] and in assay [2] was “inactive” in each case.

In the case of `COc1cc(/C=C/C(N)=O)cc(OC)c1OC`, the Potency result in assay [1] and in assay [2] was “inactive” each time.

Turning to `Nc1ccc(S(=O)(=O)NC(=O)c2ccccc2)cc1`, the Potency result in assay [1] and in assay [2] was “inactive” each time.

On to `Cc1ccccc1C(=O)Nc1ccc(C(=O)N2CCCC(N(C)C)c3ccccc32)cc1` (stereo unspecified), for which the Potency result in assay [1] and in assay [2] was “inactive” throughout.

As for `Cc1cc2c(cc1C(F)(F)F)N(C(=O)Nc1ccc(Oc3cccnc3C)nc1)CC2`, the Potency result in assay [1] and in assay [2] was “inactive” each time.

For the compound `O=c1ccc2ccccc2o1`, the Potency result in assay [1] and in assay [2] was “inactive” throughout.

Turning to `CC(C)(C)C(=O)OCOC(=O)[C@@H]1N2C(=O)[C@@H](NC(=O)[C@H](N)c3ccccc3)[C@H]2SC1(C)C`, the Potency entry in assay [1] and in assay [2] was “inactive” throughout.

For the compound `NC1(c2ccc(-c3nc4ccn5c(=O)[nH]nc5c4cc3-c3ccccc3)cc2)CCC1`, the Potency result in assay [1] and in assay [2] was “inactive” each time.

For `C=C/C=C/C=C/CCCCC`, the viability change, negative = cytotoxic in assay [1] was -0.548% [at 18.9 µM]. Moreover, in assay [2], the activity change, negative = cytotoxicity is -22.6% [at 18.9 µM].

For the compound `O=C1NC(=O)c2ccccc21`, the Potency result in assay [1] and in assay [2] was “inactive” in each case.

As for `CCOC(=O)c1ccc(NC(=O)CN2CCCCC2)cc1`, the Potency result in assay [1] and in assay [2] was “inactive” in each case.

For `N#CCCNCCC#N`, the Potency result in assay [1] and in assay [2] was “inactive” in each case.

Consider `CC1=CC=C(C(C)C)CC1`, for which the Potency result in assay [1] and in assay [2] was “inactive” each time.

On to `O=C(O)C(S)C(S)C(=O)O` (stereo unspecified), for which the Potency result in assay [1] and in assay [2] was “inactive” in each case.

For `O=C1CCCCC1`, the Potency entry in assay [1] and in assay [2] was “inactive” each time.

As for `Cc1cc(Nc2ccc(O)cc2)ccc1N`, the Potency entry in assay [1] and in assay [2] was “inactive” throughout.

Regarding `O=C(O)C(=O)Cc1ccccc1`, the Potency result in assay [1] and in assay [2] was “inactive” each time.

For `Clc1ccnc(Cl)n1`, the Potency result in assay [1] and in assay [2] was “inactive” in each case.

Take `NC(=O)c1ccccc1Cl`: the Potency result in assay [1] and in assay [2] was “inactive” throughout.

For the compound `O=S(=O)(O)c1ccccc1O`, the Potency result in assay [1] and in assay [2] was “inactive” each time.

As to `NS(=O)(=O)c1cc(-c2nn[nH]n2)c(NCc2cccs2)cc1Cl`, the Potency result in assay [1] and in assay [2] was “inactive” in each case.

Turning to `Cc1onc(-c2c(Cl)cccc2Cl)c1C(=O)N[C@@H]1C(=O)N2[C@@H]1SC(C)(C)[C@@H]2C(=O)O`, the Potency entry in assay [1] and in assay [2] was “inactive” in each case.

In the case of `COC(OC)C(C)c1ccccc1` (stereo unspecified), the Potency result in assay [1] and in assay [2] was “inactive” throughout.

Regarding `Cc1nc(C)nc(N2C[C@@H](C)N(c3ccnc([C@@H](C)O)n3)[C@@H](C)C2)n1`, the Potency result in assay [1] and in assay [2] was “inactive” throughout.

Turning to `CCCCCCCCCCCCCCCC/C=C/C1CC(=O)OC1=O` (stereo unspecified), the Potency result in assay [1] and in assay [2] was “inactive” in each case.

Regarding `O=C(CCCCCCC(=O)Nc1ccccc1)NO`, the Potency entry in assay [1] and in assay [2] was “inactive” each time.

With `[O-][n+]1cccc(/C(Cl)=N/OC[C@@H](O)CN2CCCCC2)c1`, the Potency result in assay [1] and in assay [2] was “inactive” in each case.

For `CC(=O)Nc1ccccc1`, the Potency entry in assay [1] and in assay [2] was “inactive” each time.

For `CCN(C(=O)c1cc(C)cc(OC[C@H](C)Nc2ccncc2)c1)C(C)C`, the Potency result in assay [1] and in assay [2] was “inactive” each time.

On to `O=C(O)CO`, for which the Potency entry in assay [1] and in assay [2] was “inactive” in each case.

Consider `CCCCCCCCCCCCCCCC(=O)OCC`, for which the Potency entry in assay [1] and in assay [2] was “inactive” each time.

On to `C=C[C@@]1(C)CC(=O)[C@]2(O)[C@@]3(C)[C@@H](O)CCC(C)(C)[C@@H]3[C@H](O)[C@H](OC(C)=O)[C@@]2(C)O1`, for which the Potency result in assay [1] and in assay [2] was “inactive” throughout.

In the case of `COc1ccc(/C=C/c2cc(OC)cc(=O)o2)cc1`, the Potency result in assay [1] and in assay [2] was “inactive” each time.

Consider `COC(=O)/C=C(/C)N`, for which the Potency entry in assay [1] and in assay [2] was “inactive” throughout.

In the case of `CCCCCCCCOc1ccccc1C(=O)Nc1ccc(C(=O)OCC[N+](C)(CC)CC)cc1`, the Potency result in assay [1] and in assay [2] was “inactive” throughout.

On to `CCCOC(=O)c1cc(O)c(O)c(O)c1`, for which the Potency result in assay [1] and in assay [2] was “inactive” in each case.

`Cc1cc(O)c2c(O)c3c(O)cccc3cc2c1`: the Potency result in assay [1] and in assay [2] was “inactive” throughout.

With `CCO[Si](C)(C)OCC`, the Potency entry in assay [1] and in assay [2] was “inactive” in each case.

In the case of `CCCCCCCCCCCCCCC(=O)NC(CO)CCCCCCCCCCCCCC` (stereo unspecified), the Potency entry in assay [1] and in assay [2] was “inactive” throughout.

With `O=c1c(O)c(-c2ccc(O)c(O)c2)oc2cc(O)cc(O)c12`, the Potency entry in assay [1] and in assay [2] was “inactive” in each case.

`C=CC1CC2C=CC1C2` (stereo unspecified): the Potency entry in assay [1] and in assay [2] was “inactive” each time.

As to `CCCCOc1cc(C(=O)NCCN(CC)CC)c2ccccc2n1`, the Potency entry in assay [1] and in assay [2] was “inactive” throughout.

Take `CCCCCCC(O)CCCCCCCCCCC(=O)O` (stereo unspecified): the Potency result in assay [1] and in assay [2] was “inactive” each time.
